Experimental findings from PubChem BioAssay (NCATS) are described below.

The nature of test [1]: Drug repurposing screens with cells derived from glioblastoma tumor samples (AID 1345199). Further: nearly all actives have a fitted effect of over 40% in size. Particulars: GBM patient neurospheres viability, ATP luminescence, 48 h. In a few lines:
(§1)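 Primary testing used CD133+ neurospheres from four GBM patients, seven concentrations, 48 h exposure and ATP-based viability; confirmation added three slower-growing patient lines.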

For another test, the system named is astro (control astrocytes). Described as above. Particulars: viability, ATP luminescence, 48 h; series mostly up to 45.9 µM. In a few lines:
as §1

[2] abbreviates: at 45.9 µM (top of the series), tumour line B.
Where [3] appears, read: at 45.9 µM (top of the series), tumour line D.
The mark [4] stands for this setting: at 46.1 µM (top of the series), tumour line C.

“And” between values parts separate entries of the source, which are not always exact repeats. Identical values can stand only once. Records with an inconclusive call do not appear. Some structures have more than one record in an assay (separate samples or runs), and their calls can disagree. Values without a mark were called inactive. The source made the active and inactive calls. The call rests on the fitted dose curve; in most records, active means well fitted inhibition curve with a large enough effect; inconclusive means small, poorly fitted or top-dose-only effect; inactive means flat fitted curve, though single readings scatter.
On the % scale 0 is the no-effect control and ±100 the full control effect; potency means the concentration at half of the fitted maximal effect.

As for `O=C(Cn1c(=O)sc2ccc(Cl)cc21)N1CCN(CCO)CC1`, the activity, negative = cell killing in test [1] (setting [2]) is -0.42%; in test [1] (setting [3]), -6.64%; in test [1] (setting [4]), 15.7%. Further, the Potency entry in the test on astro was “inactive”.

With `CO[C@@H]1[C@@H](O[C@@H]2O[C@H](C)[C@@H](O[C@H]3C[C@@](C)(O)[C@@H](OC(=O)CC(C)C)[C@H](C)O3)[C@H](N(C)C)[C@H]2O)[C@@H](CC=O)C[C@@H](C)[C@@H](O)/C=C/C=C/C[C@@H](C)OC(=O)C[C@H]1O`, the activity, negative = cell killing was -21.1% in test [1] (setting [3]); -11.8% and -30.6% in test [1] (setting [4]). In test [1] (tumour line A), the Potency is 12.6 µM (active). Moreover, the Potency result in the test on astro is “inactive”.

Regarding `COc1cc(C[C@@H]2NCCc3cc(O)c(O)cc32)cc(OC)c1OC`, the activity, negative = cell killing in test [1] (setting [2]) was 13.6%; in test [1] (setting [3]) it was -12.2%; in test [1] (setting [4]), -8.42%. In addition, in the test on astro, the Potency result was “inactive”.

For the compound `O=C(O)[C@@H](O)[C@H](O)[C@H](O)[C@@H](O)C(=O)O` (tested in a mixture with another compound), the activity, negative = cell killing in test [1] (setting [2]) is -6.98%; in test [1] (setting [3]) it was -10.8%; in test [1] (setting [4]) it was -8.08%. Besides, the Potency result in the test with astro was “inactive”.

Turning to `CCOC(=O)Cc1cccc(-c2cc(CCCCCCc3ccc(O[C@H]4O[C@H](COC(C)=O)[C@@H](OC(C)=O)[C@H](OC(C)=O)[C@@H]4OC(C)=O)c(-c4cccc(CC(=O)OCC)c4)c3)ccc2O[C@H]2O[C@H](COC(C)=O)[C@@H](OC(C)=O)[C@H](OC(C)=O)[C@@H]2OC(C)=O)c1`, the activity, negative = cell killing in test [1] (setting [2]) is -6.7%; in test [1] (setting [3]), -4.61%; in test [1] (setting [4]), 18%. Besides, the Potency entry in the test with astro is “inactive”.

`CN=C(NC)NCc1ccccc1`: the activity, negative = cell killing is -3.78% in test [1] (setting [2]), 7.26% in test [1] (setting [3]) and -3.39% in test [1] (setting [4]). In the test on astro, the Potency result was “inactive”.

As to `CN[C@@H]1CCc2[nH]c3ccc(C(N)=O)cc3c2C1`, the activity, negative = cell killing is -9.15% in test [1] (setting [2]), -11.6% in test [1] (setting [3]) and 28.3% in test [1] (setting [4]). For the same compound, in the test with astro, the Potency entry is “inactive”.

For `OC(CN1CCCCC1)c1cc(-c2ccccc2)on1` (stereo not given), the activity, negative = cell killing in test [1] (setting [2]) was -15.5%; in test [1] (setting [3]), -0.851%; in test [1] (setting [4]), 5.87%. In addition, the Potency result with astro was “inactive”.

`CCC(C)(C)OC(=O)N[C@@H](Cc1c[nH]c2ccccc12)C(=O)N[C@@H](CCSC)C(=O)N[C@@H](CC(=O)O)C(=O)N[C@@H](Cc1ccccc1)C(N)=O`: the activity, negative = cell killing in test [1] (setting [2]) was -2.77%; in test [1] (setting [3]), -10.3%; in test [1] (setting [4]), -14.8%. The Potency result in the test on astro was “inactive”.

As to `CCOc1ccc(N=C(C)Nc2ccc(OCC)cc2)cc1`, the activity, negative = cell killing in test [1] (setting [2]) was -12.2%; in test [1] (setting [4]), -2.07%. In addition, in test [1] (tumour line A), the Potency was 11.2 µM (active). In the test on astro, the Potency result was “inactive”.

With `NCCC[C@H](N)C(=O)O`, the activity, negative = cell killing in test [1] (setting [2]) is -11.7%; in test [1] (setting [3]), -10.6%; in test [1] (setting [4]), -18.4%. In addition, in the test with astro, the Potency entry is “inactive”.

Consider `CC(=O)OC[C@H]1O[C@@H](O[C@H]2[C@H](O)[C@@H](OC(=O)c3ccccc3C(=O)O)[C@H](O)O[C@@H]2COC(C)=O)[C@H](O)[C@@H](OC(=O)c2ccccc2C(=O)O)[C@@H]1O`, for which the activity, negative = cell killing in test [1] (setting [2]) was -10.5%; in test [1] (setting [3]), -4.26%; in test [1] (setting [4]), 6.79%. For the same compound, the Potency entry in the test with astro is “inactive”.

With `NCCC(=O)[N-][C@@H](Cc1cnc[nH]1)C(=O)O.[Zn]`, the values for the activity, negative = cell killing in test [1] (setting [2]), in test [1] (setting [3]) and in test [1] (setting [4]) were -11.4%, -14.7% and 0.418%, respectively. In addition, the Potency entry in the test on astro was “inactive”.

For `O=C(Nc1ccc(/C=C/c2ccc(NC(=O)c3cc(S(=O)(=O)O)c4cccnc4c3O)cc2S(=O)(=O)O)c(S(=O)(=O)O)c1)c1cc(S(=O)(=O)O)c2cccnc2c1O`, the values for the activity, negative = cell killing in test [1] (setting [2]), in test [1] (setting [3]) and in test [1] (setting [4]) were -15.1%, 6.57% and -10.9%, respectively. The Potency result in the test with astro is “inactive”.

On to `CO[C@H]1[C@@H](O)[C@H](N)[C@@H](O[C@H]2O[C@H]([C@H](C)N)CC[C@H]2N)[C@H](O)[C@@H]1N(C)C(=O)CN`, for which the activity, negative = cell killing is -11.8% in test [1] (setting [2]), -4.2% in test [1] (setting [3]) and -7.2% in test [1] (setting [4]). The Potency entry in the test on astro is “inactive”.

For `N[C@@H](C(=O)N[C@H]1C(=O)N2C(C(=O)O)=C(Cl)CC[C@H]12)c1ccccc1`, the activity, negative = cell killing in test [1] (setting [2]) is 3.07%; in test [1] (setting [3]), -6.14%; in test [1] (setting [4]), -12.4%. The Potency result with astro is “inactive”.

Take `CCCCOC(=O)C(=O)Nc1cccc(-c2nn[nH]n2)c1`: the activity, negative = cell killing in test [1] (setting [2]) is -12.5%; in test [1] (setting [3]), 2.48%; in test [1] (setting [4]), -2.11%. Besides, the Potency result in the test with astro was “inactive”.

On to `O=C[C@H](O)[C@@H](O)[C@H](O)[C@H](O)CO`, for which the activity, negative = cell killing in test [1] (setting [2]) was -4.49%; in test [1] (setting [3]) it was -7.76%; in test [1] (setting [4]), 7.35%. Further, in the test on astro, the Potency result is “inactive”.

`Cc1ccc(C2(O)CCN(CCCC(=O)c3ccc(F)cc3)CC2)cc1`: in test [1] (setting [2]), the activity, negative = cell killing is -26.3%. The Potency is 6.31 µM (active) in test [1] (tumour line A) and 12.6 µM (active) in test [1] (tumour line D). Besides, the Potency entry with astro is “inactive”.

As for `CCC(=O)OCC(=O)[C@@]1(OC(=O)CC)[C@@H](C)C[C@H]2[C@@H]3CCC4=CC(=O)C=C[C@]4(C)[C@@]3(Cl)[C@@H](O)C[C@@]21C`, the figures for the activity, negative = cell killing in test [1] (setting [2]) and in test [1] (setting [4]) were -9.44% and -19%, respectively. Besides, the Potency in test [1] (tumour line A) is 10 µM (active). For the same compound, the Potency result in the test on astro was “inactive”.
